Screens: PubChem BioAssay, National Center for Advancing Translational Sciences (NCATS)
NPSR antag – blocks cAMP signaling of the human neuropeptide S receptor. AID 1461. Potency, µM (doses to about 38.3 µM), without a hit: at the top dose activity change, negative = inhibition, hits mostly inhibitors. CHO-NPSR cells, cAMP TR-FRET, antagonist mode. 220,000 compounds, 1% hits; also: nearly all actives have a fitted effect of over 50% in size
Target sequence (Q6W5P4 whole entry, looked up): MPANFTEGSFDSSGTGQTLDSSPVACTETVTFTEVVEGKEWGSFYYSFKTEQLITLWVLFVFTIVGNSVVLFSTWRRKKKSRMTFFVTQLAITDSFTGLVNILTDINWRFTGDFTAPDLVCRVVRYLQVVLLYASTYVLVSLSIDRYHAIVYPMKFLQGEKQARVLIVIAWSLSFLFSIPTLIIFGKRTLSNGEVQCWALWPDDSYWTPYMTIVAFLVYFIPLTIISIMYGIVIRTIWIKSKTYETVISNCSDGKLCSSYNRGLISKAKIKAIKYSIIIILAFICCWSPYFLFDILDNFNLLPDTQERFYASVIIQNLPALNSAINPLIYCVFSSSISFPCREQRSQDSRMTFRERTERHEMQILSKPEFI
Gal4-VP16 FLuc – counter-screen for ROR gamma inhibitors: Gal4-VP16 reporter | Potency, µM (top dose mostly 53.6 µM), without a hit: top-dose activity, negative = inhibition, hits mostly inhibitors | 310,000 compounds, 3.5% hits | Drosophila S2 Gal4-VP16 UAS-luciferase, luminescence, 20 h;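 also: Gal4-VP16 expression switched on by copper sulfate through the metallothionein promoter; nearly all actives have a fitted effect of over 50% in size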
B2AR arrestin – beta2AR (human) beta-arrestin recruitment activity. P07550. beta-arrestin recruitment to beta2AR, cell-based reporter. Potency, µM (titrated, usually from 46.1 µM), without a hit: top-dose activation, usual class: activators. 330,000 compounds, 0.02% hits. AID 492947;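 also: 0% = DMSO controls and full agonism = EC100 isoproterenol or metaproterenol; nearly all actives have a fitted effect of over 65% in size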
RORg inh – blocks mouse ROR gamma transcriptional activity. P51450. Drosophila S2 Gal4-RORgamma UAS-luciferase reporter, 20 h. Potency, µM (top dose mostly 53.6 µM), inactives show top-dose activity change, negative = inhibition, usual class: inhibitors. 310,000 compounds, 5.4% hits. AID 2551; also: nearly all actives have a fitted effect of over 60% in size
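In this cell-based reporter format, copper sulfate (700 uM final) drives Gal4–ROR gamma fusion expression from a metallothionein promoter in Drosophila Schneider cells; compounds preincubated 1 hr, reporter read after 20 hr at ambient temperature.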
An asterisk follows results filed as active; ? = inconclusive; nt = no result given; ! = not active in a repeat; [ ] = another dose, or the depositor's remark. In the library only some 5.7% were active in any assay of this set; here they are far more common. Calls follow the shape of the dose curve; as a rule, active = well fitted curve in the direction sought with a large enough effect; inconclusive = small, poorly fitted or top-dose-only effect, or another doubt; inactive = no such curve, though single readings can be large; an effect the other way counts as inactive or inconclusive. Unless noted, % is scaled to controls: 0 for no effect and ±100 for the full control effect; potency is read from the fitted curve at half-maximal effect.

SMILES	NPSR antag	Gal4-VP16 FLuc	B2AR arrestin	RORg inh
OCCBr	nt	-3%	nt	4%
Cc1cccc(-n2c(=S)[nH]c3ccccc3c2=O)n1	5%	?	0%	13µM*
C=C(C)[C@H]1CC[C@]2(C(=O)O)CC[C@]3(C)[C@@H](CC[C@H]4[C@@]5(C)CC[C@@H](O)C(C)(C)[C@@H]5CC[C@@]43C)[C@H]12	nt	6%[17 µM]	nt	-8%[16.9 µM]
O=C(CN1CCCCC1)c1ccc(F)cc1	21%	-4%	-1%	-8%
C#CCN[C@H](C)Cc1ccccc1	-8%[46.1 µM]	nt	0%	nt
CC(C)C(O)(C(=O)OC[C@@H]1CC[N+]2([O-])CCCC12)C(C)O (some centres undefined)	nt	-11%	nt	-1%
CC/C(CC(c1ccccc1)c1c(O)c2ccccc2oc1=O)=N\NC(N)=S (centres undefined)	-8%	?	0%	10µM*
CC(Cc1ccc(C(C)(C)C)cc1)CN1CCCCC1 (centres undefined)	nt	-2%	nt	-7%
CC(C)=CCCN1CCC(NC(=O)C(O)(c2ccccc2)C2CCCC2)CC1 (centres undefined)	nt	-7%	nt	10%
O=C(c1ccccc1)C(CN1CCCC1)c1ccccc1 (centres undefined)	3%	4.5µM*	-2%	5.6µM*
CCc1ccc(C(=O)NN(C(=O)c2cc(C)cc(C)c2)C(C)(C)C)cc1	nt	-2%	nt	-1%
N#CC(Br)Br	nt	1%	0%	2.5µM*
C/C(=N\NC(=O)c1ccccc1)c1c(O)n(C2CCCCC2)c(=O)[nH]c1=O	nt	20µM*	-1%	10µM*
C[C@@H](Cc1cccc(C(F)(F)F)c1)NCCCc1ccccc1	nt	-11%	nt	22µM*
CC1OC(O[C@H]2C[C@@H](O)[C@]3(CO)[C@@H]4C(CC[C@]3(O)C2)[C@@]2(O)CC[C@H](C3=CC(=O)OC3)[C@@]2(C)C[C@H]4O)C(O)C(O)C1O (some centres undefined)	nt	1%	nt	18%[10 µM]
C/C(=N\N1CCCCC1c1cccnc1)c1c(O)n(C2CCCCC2)c(=S)[nH]c1=O (centres undefined)	-39%	4µM*	-2%	3.2µM*
COc1ccc(-c2nc3ccccc3c(=O)n2-c2nccs2)cc1	-10%[46.1 µM]	?	0%	6.3µM*
CC(C)(C)c1ccc(O)c(N=Cc2c(O)ccc3ccccc23)c1	nt	11µM*	1%	13µM*
BrCCBr	nt	7%	nt	0%
COc1cccc(C(=O)C2CCCN(Cc3ccccn3)C2)c1 (centres undefined)	0%	?	3%	3.5µM*
COc1ccc(Cc2nccc3cc(OC)c(OC)cc23)cc1OC	?	28µM*!	0%	?
NC(=O)CF	nt	3%	nt	-4%
CCON=O	nt	4%	nt	-7%
COc1cccc(OC)c1CN1CCCC(C(=O)c2cccc(Cl)c2)C1 (centres undefined)	nt	11%	0%	-11%
COc1c(C)cc(C(=O)C2CCCN(Cc3ccccn3)C2)cc1C (centres undefined)	14%	10µM*	8%	2µM*
SMILES	NPSR antag	Gal4-VP16 FLuc	B2AR arrestin	RORg inh
O=[N+]([O-])C(Br)Br	nt	11µM*	nt	13µM*
CC[C@@H](CO)NC(=O)[C@@H]1C=C2c3cccc4c3c(cn4C)C[C@H]2N(C)C1	-54%	?	0%	18µM*!
CC1CCN(S(=O)(=O)c2ccc(NN=C(C#N)C#N)cc2)CC1	10µM*	?	0%	?
O=C1C=CC(=O)C(Cl)=C1	nt	?	nt	11µM*
O=C(N/N=C/c1cccc([N+](=O)[O-])c1)c1cnccn1	10%	-6%	-2%	?
O[N+]1=CC=CCC1=S.On1ccccc1=S.[Zn]	nt	0.5µM*	nt	0.32µM*
C=CC(=O)OCC(CO)(COC(=O)C=C)COC(=O)C=C	nt	5.6µM*	nt	4.5µM*
C=C1C(=O)O[C@H]2[C@H]1[C@H](OC(=O)CC(=O)O[C@@H]1C[C@@H](C)[C@@H]3C=CC(=O)[C@@]3(C)[C@H]3OC(=O)C(=C)[C@H]13)C[C@@H](C)[C@H]1C=CC(=O)[C@]12C	-18%	7.1µM*	-1%	7.1µM*
C/C(=N\NC(=O)c1ccccc1O)c1c(O)n(C2CCCCC2)c(=O)[nH]c1=O	nt	11µM*	0%	5µM*
O=C(CCCc1nc(-c2ccc(Cl)cc2)no1)NCC1CCCO1 (centres undefined)	nt	13µM*	0%	4%
